Laboratory results taken from the supplement of paper PMC10849652.
Targets with a hit are over-represented here; the source holds about 7,900 in all. About 0.6% of all pairs of compound and target were hits. A number with no mark means an inactive call.

Tests used:
Experiment in all cases: log2 fold change, soluble protein after heating vs DMSO (PISA); higher = thermal stabilisation; K562 cells, 10 uM, 30 min; active = over 0.2 and 3.5 SD of the protein, either way, in both replicates (recomputed)
[1] = compound: C#Cc1cccc(Nc2ncnc3cc(OCCOC)c(OCCOC)cc23)c1 [erlotinib]
In short: (§1)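 K562 cells at 2×10^6 cells/mL were treated with 10 μM compound for 30 min. Aliquots were heated for 3 min across 48°C-58°C, pooled, and extracted in PBS with 0.5% NP-40 at 4°C; soluble protein was the supernatant after 21,000xg for 90 min. Soluble protein was quantified by TMTpro 16plex LC-MS/MS with channel sums equalised, and reported as log2 fold change in thermal stability against DMSO controls, with values from duplicates.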

[2] = compound: C/C(=N\NC(=O)C1=CC(=CC=C1)S(=O)(=O)N2CCOCC2)/C3=C(C=CC(=C3)Cl)O
In short: as §1

[3] = compound: C1=CC(=C(C=C1Cl)C2=NC3=NC=CN=C3C(=N2)NC4=CC=NC=C4)F
In short: as §1

[4] = compound: C1=CC(=CC=C1C2=NC3=C(N2)C=C(C=C3)C(=O)N)OC4=CC=C(C=C4)Cl
In short: as §1

[5] = compound: C1=CC2=C(C=CC(=C2)/C=C\3/C(=O)NC(=NCC4=CC=CS4)S3)N=C1
In short: as §1

[6] = compound: C1=CC2=NC=CN=C2C=C1/C=C/3\C(=O)NC(=O)S3
In short: as §1

[7] = compound: C1=CC=C(C=C1)C2=NC(=C(N2)C3=CC=NC=C3)C4=CC(=C(C=C4)Cl)O
In short: as §1

[8] = compound: C1=CC=C2C(=C1)C3=NNC4=CC=CC(=C43)C2=O
In short: as §1

[9] = compound: C1CCN(C1)C(=O)NC2=CC=CC(=C2)NC3=NC=C(C(=N3)NCCC4=CN=CN4)Br
In short: as §1

[10] = compound: C1CN(CCC1(CC2=CC=C(C=C2)Cl)N)C3=NC=NC4=C3C=CN4
In short: as §1

Chain of UniProt Q8IVF4 (Q8IVF4 whole entry, looked up): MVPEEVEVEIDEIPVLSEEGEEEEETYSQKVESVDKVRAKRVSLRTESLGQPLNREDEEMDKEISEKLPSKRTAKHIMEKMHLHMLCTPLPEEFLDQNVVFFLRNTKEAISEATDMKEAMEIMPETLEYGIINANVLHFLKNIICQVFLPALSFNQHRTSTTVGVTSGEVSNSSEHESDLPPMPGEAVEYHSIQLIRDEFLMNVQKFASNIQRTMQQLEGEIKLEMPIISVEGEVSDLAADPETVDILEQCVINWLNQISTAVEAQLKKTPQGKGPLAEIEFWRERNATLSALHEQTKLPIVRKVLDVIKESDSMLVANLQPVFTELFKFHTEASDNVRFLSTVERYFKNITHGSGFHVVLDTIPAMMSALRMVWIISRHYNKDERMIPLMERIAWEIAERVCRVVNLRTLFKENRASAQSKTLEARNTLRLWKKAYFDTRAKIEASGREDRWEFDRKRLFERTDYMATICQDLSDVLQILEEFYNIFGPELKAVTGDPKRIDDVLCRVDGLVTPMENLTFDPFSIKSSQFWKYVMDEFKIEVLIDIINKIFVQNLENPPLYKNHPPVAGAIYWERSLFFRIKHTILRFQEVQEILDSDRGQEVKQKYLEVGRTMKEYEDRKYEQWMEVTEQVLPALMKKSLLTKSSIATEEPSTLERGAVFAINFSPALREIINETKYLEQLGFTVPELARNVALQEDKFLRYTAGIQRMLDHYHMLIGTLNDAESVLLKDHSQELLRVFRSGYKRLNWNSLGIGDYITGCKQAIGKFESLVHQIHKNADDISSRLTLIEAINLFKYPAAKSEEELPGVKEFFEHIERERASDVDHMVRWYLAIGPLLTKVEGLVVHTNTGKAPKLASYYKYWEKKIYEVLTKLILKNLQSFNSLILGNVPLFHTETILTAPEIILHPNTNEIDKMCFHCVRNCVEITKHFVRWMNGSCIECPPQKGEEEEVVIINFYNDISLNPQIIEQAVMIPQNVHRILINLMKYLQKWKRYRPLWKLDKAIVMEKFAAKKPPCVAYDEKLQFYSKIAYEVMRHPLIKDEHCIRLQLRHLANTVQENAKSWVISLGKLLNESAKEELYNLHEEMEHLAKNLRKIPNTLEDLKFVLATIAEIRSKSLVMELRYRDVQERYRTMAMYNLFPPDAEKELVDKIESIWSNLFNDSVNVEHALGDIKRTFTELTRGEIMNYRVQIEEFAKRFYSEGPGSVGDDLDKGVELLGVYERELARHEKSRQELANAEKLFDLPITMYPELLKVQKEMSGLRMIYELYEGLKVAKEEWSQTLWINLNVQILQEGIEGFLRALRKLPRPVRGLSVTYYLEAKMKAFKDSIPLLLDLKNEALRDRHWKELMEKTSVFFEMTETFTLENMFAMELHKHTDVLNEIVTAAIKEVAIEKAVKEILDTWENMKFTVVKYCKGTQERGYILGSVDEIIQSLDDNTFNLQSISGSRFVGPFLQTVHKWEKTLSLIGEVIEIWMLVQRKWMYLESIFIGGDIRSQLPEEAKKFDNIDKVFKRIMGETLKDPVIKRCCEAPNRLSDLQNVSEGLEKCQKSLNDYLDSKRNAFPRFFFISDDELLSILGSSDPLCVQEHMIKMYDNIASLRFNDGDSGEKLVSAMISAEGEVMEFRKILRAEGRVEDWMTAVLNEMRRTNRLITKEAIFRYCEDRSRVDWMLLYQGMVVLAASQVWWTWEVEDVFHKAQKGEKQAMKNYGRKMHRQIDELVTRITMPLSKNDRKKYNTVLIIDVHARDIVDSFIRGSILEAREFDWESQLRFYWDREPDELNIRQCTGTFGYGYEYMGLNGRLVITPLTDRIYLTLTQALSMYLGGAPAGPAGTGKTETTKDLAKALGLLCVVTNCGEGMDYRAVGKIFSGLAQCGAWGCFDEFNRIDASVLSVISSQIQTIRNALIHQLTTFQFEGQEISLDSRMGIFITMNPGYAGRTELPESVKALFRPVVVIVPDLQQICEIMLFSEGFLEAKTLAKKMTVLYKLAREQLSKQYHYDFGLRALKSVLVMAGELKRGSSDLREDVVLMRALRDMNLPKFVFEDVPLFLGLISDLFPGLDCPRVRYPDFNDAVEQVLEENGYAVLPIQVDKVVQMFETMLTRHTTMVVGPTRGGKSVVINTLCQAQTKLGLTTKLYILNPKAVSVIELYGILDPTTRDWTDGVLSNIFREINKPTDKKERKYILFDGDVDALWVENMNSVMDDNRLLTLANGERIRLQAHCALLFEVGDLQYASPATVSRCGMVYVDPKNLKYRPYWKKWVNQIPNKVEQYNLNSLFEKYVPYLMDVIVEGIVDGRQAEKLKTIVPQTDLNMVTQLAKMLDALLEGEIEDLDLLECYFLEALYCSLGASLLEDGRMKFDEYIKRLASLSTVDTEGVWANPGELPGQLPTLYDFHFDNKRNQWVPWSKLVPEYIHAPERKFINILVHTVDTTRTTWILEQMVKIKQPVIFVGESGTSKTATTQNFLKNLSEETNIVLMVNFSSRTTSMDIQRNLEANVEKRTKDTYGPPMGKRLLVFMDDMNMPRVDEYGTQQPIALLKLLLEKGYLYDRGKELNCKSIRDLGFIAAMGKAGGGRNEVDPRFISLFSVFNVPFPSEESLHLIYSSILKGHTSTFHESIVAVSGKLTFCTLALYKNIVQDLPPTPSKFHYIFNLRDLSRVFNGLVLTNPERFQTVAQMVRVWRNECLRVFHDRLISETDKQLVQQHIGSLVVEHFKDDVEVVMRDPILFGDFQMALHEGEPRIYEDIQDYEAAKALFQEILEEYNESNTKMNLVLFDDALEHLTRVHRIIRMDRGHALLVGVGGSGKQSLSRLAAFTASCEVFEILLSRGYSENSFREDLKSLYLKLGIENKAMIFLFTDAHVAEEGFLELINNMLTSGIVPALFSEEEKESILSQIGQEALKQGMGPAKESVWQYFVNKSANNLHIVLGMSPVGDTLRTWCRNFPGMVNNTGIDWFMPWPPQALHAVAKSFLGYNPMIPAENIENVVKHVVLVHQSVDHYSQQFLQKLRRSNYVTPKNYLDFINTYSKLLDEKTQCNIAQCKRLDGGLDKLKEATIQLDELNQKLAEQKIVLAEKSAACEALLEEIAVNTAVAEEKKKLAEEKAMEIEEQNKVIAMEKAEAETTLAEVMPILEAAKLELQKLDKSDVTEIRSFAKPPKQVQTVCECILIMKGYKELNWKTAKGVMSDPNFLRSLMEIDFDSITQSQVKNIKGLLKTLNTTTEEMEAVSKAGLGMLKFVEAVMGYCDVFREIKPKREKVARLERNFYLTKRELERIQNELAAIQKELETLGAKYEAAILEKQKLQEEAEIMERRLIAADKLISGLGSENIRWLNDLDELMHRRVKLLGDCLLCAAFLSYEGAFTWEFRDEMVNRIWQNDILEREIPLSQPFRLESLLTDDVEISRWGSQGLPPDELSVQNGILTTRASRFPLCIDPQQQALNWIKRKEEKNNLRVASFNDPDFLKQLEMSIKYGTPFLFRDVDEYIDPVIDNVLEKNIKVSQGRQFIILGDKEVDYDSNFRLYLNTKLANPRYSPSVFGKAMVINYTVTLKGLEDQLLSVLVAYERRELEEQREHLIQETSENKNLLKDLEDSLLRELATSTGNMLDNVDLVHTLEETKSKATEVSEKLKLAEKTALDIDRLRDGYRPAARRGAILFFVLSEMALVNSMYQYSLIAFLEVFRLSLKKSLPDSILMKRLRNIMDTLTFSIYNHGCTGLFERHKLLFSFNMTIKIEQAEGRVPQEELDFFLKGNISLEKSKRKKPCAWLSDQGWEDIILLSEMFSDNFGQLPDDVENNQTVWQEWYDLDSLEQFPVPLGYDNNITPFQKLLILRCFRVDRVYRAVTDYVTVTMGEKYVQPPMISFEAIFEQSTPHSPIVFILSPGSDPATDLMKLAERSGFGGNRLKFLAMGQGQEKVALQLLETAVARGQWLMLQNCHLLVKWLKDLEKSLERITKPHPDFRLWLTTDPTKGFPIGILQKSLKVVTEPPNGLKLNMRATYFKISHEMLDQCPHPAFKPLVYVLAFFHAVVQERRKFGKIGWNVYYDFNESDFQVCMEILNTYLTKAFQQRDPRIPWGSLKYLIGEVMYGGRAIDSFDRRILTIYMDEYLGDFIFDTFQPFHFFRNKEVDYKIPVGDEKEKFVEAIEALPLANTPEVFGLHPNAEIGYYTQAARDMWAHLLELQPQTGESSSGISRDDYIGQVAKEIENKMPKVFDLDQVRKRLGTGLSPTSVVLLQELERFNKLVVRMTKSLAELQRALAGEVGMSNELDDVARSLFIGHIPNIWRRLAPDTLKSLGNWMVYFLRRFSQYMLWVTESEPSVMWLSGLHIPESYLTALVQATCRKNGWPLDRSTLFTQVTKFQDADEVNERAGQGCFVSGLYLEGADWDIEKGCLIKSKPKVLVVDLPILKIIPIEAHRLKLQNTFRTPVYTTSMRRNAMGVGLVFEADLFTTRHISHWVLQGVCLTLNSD
Chain of UniProt Q8N8J7 (Q8N8J7 whole entry, looked up): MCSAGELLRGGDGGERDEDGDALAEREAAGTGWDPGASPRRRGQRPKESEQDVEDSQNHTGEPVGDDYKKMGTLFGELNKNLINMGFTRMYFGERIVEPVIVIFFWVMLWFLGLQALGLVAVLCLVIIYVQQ
Chain of UniProt Q6P3W2 (Q6P3W2 whole entry, looked up): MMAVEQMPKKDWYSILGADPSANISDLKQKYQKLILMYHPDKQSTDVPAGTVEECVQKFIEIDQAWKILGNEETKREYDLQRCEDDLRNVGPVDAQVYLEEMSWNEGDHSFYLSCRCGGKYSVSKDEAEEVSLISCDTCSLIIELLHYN
Chain of UniProt P29692 (P29692 whole entry, looked up): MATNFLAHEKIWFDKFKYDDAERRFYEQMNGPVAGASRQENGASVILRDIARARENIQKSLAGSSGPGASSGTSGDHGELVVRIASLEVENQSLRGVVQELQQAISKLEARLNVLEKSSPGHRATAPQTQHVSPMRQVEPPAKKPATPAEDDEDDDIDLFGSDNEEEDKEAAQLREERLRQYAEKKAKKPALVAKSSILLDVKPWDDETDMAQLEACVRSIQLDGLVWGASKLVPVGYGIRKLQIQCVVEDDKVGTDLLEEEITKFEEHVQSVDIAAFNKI

| Target | log2 fold change [1] | log2 fold change [2] | log2 fold change [3] | log2 fold change [4] | log2 fold change [5] | log2 fold change [6] | log2 fold change [7] | log2 fold change [8] | log2 fold change [9] | log2 fold change [10] |
| --- | --- | --- | --- | --- | --- | --- | --- | --- | --- | --- |
| DOHH (UniProt Q9BU89) | -0.001 | -0.102 | -0.046 | 0 | 0.083 | -0.183 | 0.064 | 0.038 | -0.051 | 0.026 |
| DPYSL2 (UniProt Q16555) | -0.02 | -0.104 | 0.099 | 0.072 | 0.074 | 0.003 | – | 0.055 | -0.044 | 0.14 |
| DHFR (UniProt P00374) | 0.156 | 0 | -0.176 | -0.144 | 0.03 | 0.043 | 0.055 | 0.049 | -0.047 | -0.015 |
| CTNNB1 (UniProt P35222) | -0.035 | 0.062 | -0.033 | 0.025 | 0.092 | 0.108 | 0.036 | -0.01 | -0.002 | -0.032 |
| CYB561A3 isoform 2 (UniProt Q8NBI2) | -0.021 | -0.016 | – | 0.02 | -0.005 | 0.114 | 0.043 | -0.034 | -0.01 | 0.069 |
| FAM117B (UniProt Q6P1L5) | 0.088 | 0.053 | -0.134 | 0.079 | 0.098 | – | 0.151 | 0.099 | 0.165 | 0.09 |
| EIF3J isoform 2 (UniProt O75822) | 0.094 | -0.093 | 0.029 | 0.005 | 0.14 | -0.042 | – | -0.138 | 0.143 | 0 |
| DHRS1 (UniProt Q96LJ7) | -0.045 | 0.995 (active) | -0.02 | -0.105 | 0.353 | -0.034 | 0.813 (active) | -0.163 | -0.163 | -0.021 |
| DCP2 (UniProt Q8IU60) | – | 0.176 | -0.117 | – | -0.118 | – | 0.021 | -0.073 | -0.134 | -0.064 |
| DNAL1 (UniProt Q4LDG9) | – | -0.034 | 0.053 | – | -0.07 | -0.654 (active) | -0.113 | 0.091 | – | – |
| FADS1 (UniProt F5GYH4) | – | – | – | – | – | 0.155 | – | – | 0.057 | 0.002 |
| FAM193B (UniProt Q96PV7) | – | -0.127 | -0.311 | – | -0.085 | 0.068 | – | -0.101 | -0.133 | -0.483 |
| CTSS (UniProt P25774) | – | – | – | – | – | – | -0.215 | – | 0.144 | 0.545 |
| DNAJB1 (UniProt M0R128) | – | – | – | – | – | -0.105 | – | – | 0.142 | 0.133 |
| ELMO1 (UniProt Q92556) | 0.111 | – | -0.079 | -0.001 | – | 0.037 | -0.308 | – | – | – |
| EIF4G1 (UniProt Q04637) | – | 0.171 | – | – | 0.018 | – | – | -0.356 | -0.301 | -0.425 |
| EEF2K (UniProt O00418) | -0.064 | – | -0.137 | -0.024 | – | – | 0.027 | – | – | – |
| EEF1D isoform 3 (UniProt P29692) | -0.009 | – | – | 0.009 | – | – | – | – | -0.16 | -0.087 |
| DHRS13 (UniProt Q6UX07) | 0.014 | 0.043 | – | -0.006 | 0.037 | – | 0.073 | 0.047 | -0.009 | 0.065 |
| DNM2 isoform 4 (UniProt P50570) | 0.042 | – | 0.084 | -0.128 | – | 0.261 | -0.008 | – | – | – |
| DNAJC24 (UniProt Q6P3W2) | -0.114 | – | 0.123 | 0.062 | – | -0.053 | -0.084 | – | -0.047 | -0.158 |
| EPHX2 (UniProt E5RI53) | – | – | 0.037 | – | – | -0.082 | – | – | – | – |
| EID1 (UniProt Q9Y6B2) | -0.17 | – | -0.425 | 0.137 | – | – | – | – | 0.092 | 0.029 |
| DDX46, A0A0C4DG89 | – | – | 0.174 | – | – | – | – | – | – | – |

| Target | log2 fold change [1] | log2 fold change [2] | log2 fold change [3] | log2 fold change [4] | log2 fold change [5] | log2 fold change [6] | log2 fold change [7] | log2 fold change [8] | log2 fold change [9] | log2 fold change [10] |
| --- | --- | --- | --- | --- | --- | --- | --- | --- | --- | --- |
| CTNNBL1 (UniProt Q8WYA6) | – | – | – | – | – | -0.032 | – | – | – | – |
| DOP1A (UniProt Q5JWR5) | 0.177 | – | 0.009 | -0.152 | – | 0.035 | – | – | – | – |
| DDB1 isoform 2 (UniProt Q16531) | – | – | 0.017 | – | – | 0.205 | – | – | – | – |
| F2RL3 (UniProt Q96RI0) | -0.056 | 0.026 | – | -0.083 | 0.039 | – | -0.052 | -0.12 | -0.161 | 0.065 |
| EDRF1 (UniProt Q3B7T1) | 0.066 | – | -0.038 | -0.119 | – | -0.017 | -0.033 | – | – | – |
| DCAF4 (UniProt Q8WV16) | – | – | 0.009 | – | – | – | -0.15 | – | – | – |
| FAM135A (UniProt Q9P2D6) | 0.033 | – | 0.07 | -0.116 | – | – | – | – | – | – |
| ENTPD7 (UniProt Q9NQZ7) | 0.096 | – | -0.028 | -0.181 | – | 0.063 | – | – | -0.042 | 0.037 |
| DNAH5 (UniProt Q8TE73) | 0.014 | – | 0.036 | 0.001 | – | -0.005 | -0.067 | – | 0.084 | 0.095 |
| DLK1 (UniProt P80370) | – | – | 0.028 | – | – | – | – | – | – | – |
| DOLPP1 (UniProt Q86YN1) | 0.049 | 0.039 | – | 0.009 | -0.165 | 0.074 | 0.17 | 0.011 | -0.088 | 0.001 |
| DENND1A isoform 6 (UniProt Q8TEH3) | – | – | – | – | – | -0.328 | – | – | -0.315 | -0.034 |
| ENTR1 (UniProt Q96C92) | -0.015 | – | – | 0.043 | – | – | – | – | – | – |
| FAM160A2 isoform 2 (UniProt Q8N612) | – | – | 0.2 | – | – | -0.012 | -0.134 | – | -0.071 | 0.027 |
| EHBP1 (UniProt Q8NDI1) | – | -0.012 | – | – | 0.086 | – | – | 0.095 | -0.132 | 0.033 |
| CWF19L2 (UniProt Q2TBE0) | 0.004 | 0.056 | – | 0.038 | 0.03 | – | -0.132 | -0.014 | 0.017 | -0.04 |
| DNAH10 (UniProt Q8IVF4) | 0.325 | – | 0.251 | -0.187 | – | -0.054 | – | – | -0.052 | 0.137 |
| DHPS (UniProt M0R1T2) | – | – | – | – | – | 0.099 | – | – | – | – |
| ERF (UniProt P50548) | -0.448 | – | 0.127 | -0.036 | – | – | – | – | 0.058 | 0.13 |
| FAM118A (UniProt Q9NWS6) | – | 0.005 | 0.098 | – | 0.083 | 0.089 | -0.365 | 0.212 | 0.084 | 0.078 |
| DERPC (UniProt P0CG12) | 0.197 | – | – | -0.346 | – | 0.078 | -0.034 | – | – | – |
| EIF4G3 isoform 3 (UniProt O43432) | 0.047 | 0.01 | – | -0.083 | 0.041 | -0.046 | -0.028 | 0.071 | -0.049 | -0.125 |
| FAM241A (UniProt Q8N8J7) | -0.012 | -0.005 | – | 0.044 | -0.076 | 0.043 | -0.014 | 0.012 | 0.016 | 0.045 |
| EPHB4 (UniProt P54760) | – | – | – | – | – | – | -0.151 | – | – | – |
